An excerpt weighted towards active compounds, which were near 19% of everything screened.
Chronic BCR inh: inhibitors of chronic active B-cell receptor signaling; Potency, µM (top dose mostly 46.1 µM), for inactives: at the highest dose activity change, negative = inhibition, hits mostly inhibitors; ABC-DLBCL IkBa-CBG/CBR reporter, luminescence ratio, 4 h; AID 493014; actives 0.05% (n = 340,000); active means well fitted inhibition curve with a large enough effect in the signal ratio, with a control signal flat, not every such curve was filed as active; inconclusive means small, poorly fitted or top-dose-only effect, or effect the other way, or a change in a side signal; the % refers to the signal ratio;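 further: potency means the concentration at half of the fitted maximal effect; plate controls were basal doxycycline-induced cells for no effect and cells given 10 µM MG132 for full effect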
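TMD8 ABC-DLBCL cells carrying doxycycline-inducible green luciferase fused to IkappaBalpha plus unfused red luciferase were exposed to compounds (up to 46 uM) for 4 hrs at 37C. Activity came from the overlap-corrected green/red luminescence ratio.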
IL1B secr inh: inflammasome signaling inhibition, IL-1 beta readout; THP-1 LPS/ATP IL-1B secretion, AlphaLISA, 16 h; active compounds read low; activity change, % at 57.5 µM; actives 4.7% (n = 360,000); AID 743279; in the data active means activity change below about -50%; inconclusive means mostly about -30% to -49%; further: on the % scale 0 is the no-effect control and ±100 the full control effect
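Secreted IL-1B measured by AlphaLISA bead assay after 16 h compound exposure of THP-1 cells; compounds (final up to 57.5 uM) added 1 h before LPS (250 ng/mL) and ATP (1.25 mM) stimulation; lower signal means less secretion.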
TDP1 cell noCPT: qHTS for Inhibitors of human tyrosyl-DNA phosphodiesterase 1 (TDP1): qHTS in cells in absence of CPT | DT40 Tdp1-/- hTDP1 cells, no CPT, ATP luminescence, 48 h | Potency, µM (series often up to 46.2 µM), without a hit: top-dose activity change, negative = growth inhibition, actives largely listed as inhibitors | actives 15% (n = 420,000); further: potency means the concentration at half of the fitted maximal effect; on the % scale 0 is the no-effect control and ±100 the full control effect; nearly all actives have a fitted effect of over 55% in size
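Compound effects on proliferation are scored in DT40 Tdp1-/-;hTDP1 cells in the absence of CPT. ATP levels (CellTiter-Glo luminescence) are recorded after a ≥48 hr, 37 °C incubation.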
MCF10A rereplic: inducers of DNA re-replication in MCF 10A breast cells. MCF 10A DNA re-replication, Hoechst nuclear intensity, 48 h. Potency, µM (highest dose often 46.1 µM), for inactives: at the highest dose activity, positive = re-replication, most hits filed as activators. actives 2.9% (n = 350,000). AID 624296; further: potency means the concentration at half of the fitted maximal effect; % of control where 0% means no effect; nearly all actives have a fitted effect of over 50% in size
DT40 TDP1 CPT: growth inhibition of DT40 Tdp1-/-;hTDP1 cells with camptothecin (screen for TDP1 inhibitors). chicken DT40 Tdp1-/-;hTDP1 cells + 20 nM CPT, ATP luminescence, 48 h. Potency, µM (series often up to 46.2 µM), without a hit: at the highest dose activity change, negative = growth inhibition, hits mostly inhibitors. actives 12% (n = 420,000); further: potency means the concentration at half of the fitted maximal effect; on the % scale 0 is the no-effect control and ±100 the full control effect; nearly all actives have a fitted effect of over 55% in size
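Chicken DT40 Tdp1-/- cells complemented with human TDP1, 400 cells/well, exposed to compounds plus 20 nM camptothecin for at least 48 h at 37 C; viability read as ATP content by CellTiter-Glo luminescence.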
SW480 rerep: induces DNA re-replication in SW480 colon adenocarcinoma cells; SW480 DNA re-replication, Hoechst DNA content imaging, 48 h; Potency, µM (top dose mostly 46.1 µM), inactives show at the top dose re-replication activation, hits mostly activators; actives 1.8% (n = 340,000); AID 624297; further: potency means the concentration at half of the fitted maximal effect; % of control where 0% means no effect; nearly all actives have a fitted effect of over 55% in size
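Per well, 250 cells were exposed to pinned compound for 48 hr. Nuclear DNA was visualised with Hoechst (40 min, 37 C) and total object intensity recorded by fluorescence scanning.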
An asterisk follows results filed as active; u = inconclusive; x = no result given; [ ] = dose if it differs, or a comment. Unless noted, the call rests on the fitted dose curve; in most records, active means well fitted curve in the direction sought with a large enough effect; inconclusive means small, poorly fitted or top-dose-only effect, or another doubt; inactive means no such curve, though single readings can be large; an effect the other way counts as inactive or inconclusive.

SMILES	Chronic BCR inh	IL1B secr inh	TDP1 cell noCPT	MCF10A rereplic	DT40 TDP1 CPT	SW480 rerep
COc1cc(OC)c2c(-c3ccccc3)cc(=O)oc2c1C(CCN1CCCC(C)C1)c1ccc2c(c1)OCO2 (configuration not stated)	u	-12	23µM*	13%	u	-4%
Cc1cc(O)c(C(C)C)cc1N=Cc1ccc(N(C)C)cc1	x	-8	5.2µM*	21µM*	2.9µM*	u
CC(=O)Nc1ccc(NC(=O)c2c(C)nn(Cc3ccccc3)c2Cl)cc1	u	-6	1.2µM*	8%	13µM*	-3%
O=C(NCCc1ccccc1)C1CCCN1C(=O)Nc1ccc(F)cc1 (configuration not stated)	-2%	-2	15µM*	-6%	u	-4%
CCc1nc2ccc(C(=O)NCCCN3CCCC3=O)cn2c1N(CC)C(=O)NCCc1ccccc1	x	-19	-4%	x	-16%	x
Cc1ccc(C)c(Nc2nc3c(S(=O)(=O)c4ccc(C(C)C)cc4)nnn3c3ccsc23)c1	x	x	21µM*	x	15µM*	x
COc1ccc(N=Cc2ccccc2O)cc1	x	-14	-7%	-8%	-7%	-9%
CN(C)c1ccc(P(=O)(OC2CCCCC2)C(O)c2cccnc2)cc1 (configuration not stated)	0%	9	-17%	6%	-5%	2%
CCCCCCn1c(=O)c(C(=O)N/N=C/c2cccc(F)c2)c(O)c2ccccc21	-4%	-2	1µM*	-1%	0.92µM*	u
CC(=O)Nc1cccc(NC(=O)c2c(-c3ccccc3)c(-c3ccccc3)nn(C)c2=O)c1	x	x	-29%	x	u	x
C=CCOc1ccc(Br)cc1CNCCO	-1%	-55*	-21%	-1%	-4%	-6%
CC(=O)c1sc(N/N=C2\CC3CCC2(C)C3(C)C)nc1C (configuration not stated)	-1%	9	u	21µM*	-29%	-74%
Cc1cc(=O)[nH]c(SCC(=O)N(CCC#N)c2ccccc2)c1C#N	7%	9	-5%	0%	-10%	-3%
CC1=CC(C)(C)N(S(=O)(=O)c2ccc(F)cc2)c2ccc(C)cc21	u	37	5.8µM*	-5%	u	-1%
Cc1ccc(S(=O)(=O)Nc2ccc3cn[nH]c3c2)c(C)c1	-3%	42	-19%	16%	u	16µM*
CC(NC(=S)Nc1ccc(F)cc1)c1ccccc1 (configuration not stated)	-1%	4	u	-3%	-3%	-6%[9.22 µM]
COc1cc(OC)c(N(C)C(=O)c2cn(C3CCCC3)c(=O)c3c2c2ccccc2n3C)cc1Cl	x	x	8.2µM*	x	10µM*	x
Cc1c(NC(=O)C(C)C)cccc1-c1nc2ncccc2o1	11%	0	14%	-5%	2%	-9%
CSc1ccccc1NC(=O)CN(C)C(=O)C1CCN(C(=O)Nc2ccccc2)CC1	-7%	-5	-3%	15%	-2%	2.3µM*
Nc1c(C(=O)O)sc2nc(-c3ccccc3)c3c(c12)CCCC3	13%	4	u	14%	-8%	4%
Cc1onc(NC(=O)NC(=O)c2ccccc2F)c1Br	-5%	-19	4%	-4%	-17%	0%
O=C(Nc1cccc(-c2nn[nH]n2)c1)c1csc2c1CCCC2	10%	4	-7%	1%	-2%	-5%
Cc1ccc(-c2onc(C)c2C)cc1S(=O)(=O)N1CCOc2ccccc21	14%	u	21µM*	u	18µM*	-17%
O=C(CN1C(=O)CCS(=O)(=O)c2ccccc21)Nc1ccc(Cl)cc1	-7%	0	10%	3%	-2%	-6%
COc1cc2c(cc1OC)/C(=C/C(=O)c1ccc(F)cc1)NCC2	u	-20	u	9%	u	-4%
SMILES	Chronic BCR inh	IL1B secr inh	TDP1 cell noCPT	MCF10A rereplic	DT40 TDP1 CPT	SW480 rerep
O=C(Nc1cccc(C(F)(F)F)c1)c1sc(Cl)nc1C(F)(F)F	11%	-103*	10µM*	21µM*	16µM*	-5%
CC[C@@H]1CC2=C(C(=O)OC(C)(C)O2)[C@@H](c2ccc(Cl)cc2)O1	x	9	-22%	x	-19%	x
CC1(Oc2cccnc2Cl)CCN(Cc2ccc(OC(F)(F)F)cc2)C1 (configuration not stated)	x	-56*	18µM*	x	21µM*	x
Cn1nc(C(=O)N2CCC(C(N)=O)CC2)c2c1-c1ccccc1SC2	0%	7	u	0%	u	-3%
CN1CCc2c(sc(N)c2C(N)=O)C1	0%	11	21µM*	-3%	26µM*	1%
CC(/C=C1\SC(=S)N(NC(=O)c2ccc(C)cc2)C1=O)=C\c1ccccc1	0%	-13	u	14%	-19%	12%
O=C1/C(=C/c2ccc3c(c2)OCO3)Oc2cc(OCC(=O)N3CCC[C@H]3C(=O)O)ccc21	10%	9	-2%	1%	21µM*	-24%
O=c1c2ccccc2oc2cc(-c3ccc4[nH]ccc4c3)ccc12	x	35	2.1µM*	u	1.8µM*	4.1µM*
O=c1[nH]/c(=C\c2ccc([N+](=O)[O-])cc2)c(=O)[nH]/c1=C\c1ccc([N+](=O)[O-])cc1	x	x	-30%	x	u	x
COc1ccc(Cl)cc1NC(=O)NCC1CCN(Cc2cc(C)ccc2C)CC1	u	-56*	u	20%	u	19%
CCNc1ncc2nc(-c3ccc(OC)cc3)c(=O)n(Cc3cccs3)c2n1	x	x	-24%	x	u	x
CCOc1ccc2nc(N(Cc3cccnc3)C(=O)c3cccs3)sc2c1	u	x	-5%	x	2%	x
COc1ccc(N2CCN(C(=O)CSc3nc4[nH]ncc4c(=O)n3-c3cccc4ccccc34)CC2)cc1	3%	-51*	7.3µM*	1%	6.5µM*	15%

Bioassay records deposited in PubChem by National Center for Advancing Translational Sciences (NCATS).
